This is an account of results in PubChem BioAssay (Tox21).

Experiment [1] addresses Progesterone receptor (Homo sapiens) (UniProt P06401). The experiment can be described thus: qHTS assay to identify small molecule agonists of the progesterone receptor (PR) signaling pathway (AID 1346784; calls by dose curve; further: nearly all actives have a fitted effect of over 30% in size; further: potency means the concentration at half of the fitted maximal effect). The procedure, abridged:
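Agonist mode, quantitative HTS format in a HEK 293T line expressing a UAS-controlled beta-lactamase reporter; 16 hr compound exposure at 37C in 2% charcoal-stripped FBS, then LiveBLAzer B/G FRET fluorescence.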

A short description of experiment [2]: qHTS assay to identify small molecule agonists of the progesterone receptor (PR) signaling pathway - cell viability counter screen (AID 1346799; calls by dose curve; further: nearly all actives have a fitted effect of over 45% in size; further: potency means the concentration at half of the fitted maximal effect). In short, it runs like this: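 Counter screen for cytotoxicity: compound-treated PR-UAS-bla HEK293T cells (16 hr, 37C, 5% CO2) were assayed with CellTiter-Glo, luminescence measured after 30 min at room temperature.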
(Quantitative high-throughput screening tests each substance at several concentrations.)

A short description of experiment [3]: qHTS assay to identify small molecule antagonists of the TGF-beta/Smad signaling pathway - cell viability counter screen (AID 1346824). Further: nearly all actives have a fitted effect of over 50% in size. Further: potency means the concentration at half of the fitted maximal effect. The procedure, abridged:
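SBE-bla HEK 293T cells, incubated overnight, then compound plus 0.25 ng/mL TGF-beta1 (stock added) for 5 hr at 37 C. Viability was read in the same wells by CellTiter-Glo luminescence after 30 min at room temperature.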

Experiment [4] can be described thus: qHTS assay to identify small molecule agonists of the TGF-beta/Smad signaling pathway - cell viability counter screen (AID 1346829). Further: nearly all actives have a fitted effect of over 45% in size. Further: potency means the concentration at half of the fitted maximal effect. In short, it runs like this: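 Compound-treated SBE-bla HEK 293T cells (5 hr, 37 C) were assessed for viability with CellTiter-Glo in parallel with the reporter read.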
A short description of experiment [5]: qHTS assay to identify small molecule agonists of the TGF-beta/Smad signaling pathway (AID 1346859; active means well fitted activation curve with a large enough effect in the signal ratio in the repeat runs, not every such curve was filed as active; the % refers to the signal ratio; further: series mostly up to about 77 µM). The procedure, abridged: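 Smad-responsive beta-lactamase reporter cells (HEK 293T) received compounds from DMSO stocks after overnight attachment, were incubated 5 hr, then treated 2 hr with FRET substrate before dual-emission fluorescence measurement (405 nm excitation).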

For experiment [6], the target named is Thyrotropin-releasing hormone receptor (Homo sapiens) (UniProt P34981). Put plainly: qHTS assay to identify small molecule antagonists of the thyrotropin-releasing hormone receptor (TRHR) signaling pathway (AID 1346877; active means well fitted inhibition curve with a large enough effect in the repeat runs, not every such curve was filed as active; further: series mostly up to about 51 µM). The procedure, abridged: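 TRHR-expressing HEK293 cells loaded with calcium dye for 2 h at 37 C; compounds pre-incubated 5 min at room temperature before TRH challenge at 1 nM final. Intracellular calcium fluorescence read kinetically for 3 min; 15 concentrations in triplicate.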
Chain of Thyrotropin-releasing hormone receptor (Homo sapiens) (P34981 whole entry, looked up): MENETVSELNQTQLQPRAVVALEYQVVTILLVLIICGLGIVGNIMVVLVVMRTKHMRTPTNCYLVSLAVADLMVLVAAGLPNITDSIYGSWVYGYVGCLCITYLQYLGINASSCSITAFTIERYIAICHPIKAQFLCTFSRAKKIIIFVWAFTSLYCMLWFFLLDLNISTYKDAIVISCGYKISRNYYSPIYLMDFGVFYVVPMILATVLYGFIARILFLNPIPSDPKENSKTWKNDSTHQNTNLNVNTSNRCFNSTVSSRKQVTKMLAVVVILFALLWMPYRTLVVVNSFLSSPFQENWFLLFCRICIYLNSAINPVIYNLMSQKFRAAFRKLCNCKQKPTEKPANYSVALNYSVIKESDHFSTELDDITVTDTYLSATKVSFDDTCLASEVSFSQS

Experiment [7] shares this target. Put plainly: qHTS assay to identify small molecule agonists of the thyrotropin-releasing hormone receptor (TRHR) signaling pathway (AID 1346891; calls by dose curve; further: series mostly up to about 58 µM). The procedure, abridged: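 Agonist-mode calcium mobilisation screen: TRHR-transfected HEK293 cells cultured overnight (18 h), dye-loaded for 2 h at 37 °C, exposed to compounds, and monitored by fluorescence for 3 min.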

A short description of experiment [8]: qHTS assay to identify small molecule antagonists of the progesterone receptor (PR) signaling pathway - cell viability counter screen (AID 1346798). Further: nearly all actives have a fitted effect of over 50% in size. Further: potency means the concentration at half of the fitted maximal effect. In short, it runs like this:
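Same-well multiplex: after 16 hr at 37C with compound and R5020 stimulation, HEK293T cells carrying a UAS-bla reporter received LiveBLAzer substrate (2 hr RT), then CellTiter-Glo (30 min RT) for luminescent viability.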

Experiment [9] has as its target Progesterone receptor (Homo sapiens) (UniProt P06401). The experiment can be described thus: qHTS assay to identify small molecule antagonists of the progesterone receptor (PR) signaling pathway (AID 1346795; active means well fitted inhibition curve with a large enough effect in the signal ratio in the repeat runs, not every such curve was filed as active; the % refers to the signal ratio; further: potency means the concentration at half of the fitted maximal effect). The procedure, abridged:
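HEK293T PR-UAS-bla reporter cells in charcoal-stripped serum (2%) received compound after a 6 hr settling period, followed by R5020 agonist at 1 nM final; 16 hr incubation preceded the FRET substrate step and fluorescence measurement.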

Values joined by “and” are separate entries in the source; they are usually repeats but may differ in a detail not shown here. Identical values can stand only once. Values without a mark were called inactive. Inconclusive results are not listed. Active and inactive are the calls of the source. Unless noted, the call rests on the fitted dose curve; in most records, active means well fitted curve in the direction sought with a large enough effect in the repeat runs; inconclusive means weak or mixed curves; inactive means no such curve, though single readings can be large; an effect the other way counts as inactive or inconclusive.

Chain of Progesterone receptor (Homo sapiens) (P06401 whole entry, looked up): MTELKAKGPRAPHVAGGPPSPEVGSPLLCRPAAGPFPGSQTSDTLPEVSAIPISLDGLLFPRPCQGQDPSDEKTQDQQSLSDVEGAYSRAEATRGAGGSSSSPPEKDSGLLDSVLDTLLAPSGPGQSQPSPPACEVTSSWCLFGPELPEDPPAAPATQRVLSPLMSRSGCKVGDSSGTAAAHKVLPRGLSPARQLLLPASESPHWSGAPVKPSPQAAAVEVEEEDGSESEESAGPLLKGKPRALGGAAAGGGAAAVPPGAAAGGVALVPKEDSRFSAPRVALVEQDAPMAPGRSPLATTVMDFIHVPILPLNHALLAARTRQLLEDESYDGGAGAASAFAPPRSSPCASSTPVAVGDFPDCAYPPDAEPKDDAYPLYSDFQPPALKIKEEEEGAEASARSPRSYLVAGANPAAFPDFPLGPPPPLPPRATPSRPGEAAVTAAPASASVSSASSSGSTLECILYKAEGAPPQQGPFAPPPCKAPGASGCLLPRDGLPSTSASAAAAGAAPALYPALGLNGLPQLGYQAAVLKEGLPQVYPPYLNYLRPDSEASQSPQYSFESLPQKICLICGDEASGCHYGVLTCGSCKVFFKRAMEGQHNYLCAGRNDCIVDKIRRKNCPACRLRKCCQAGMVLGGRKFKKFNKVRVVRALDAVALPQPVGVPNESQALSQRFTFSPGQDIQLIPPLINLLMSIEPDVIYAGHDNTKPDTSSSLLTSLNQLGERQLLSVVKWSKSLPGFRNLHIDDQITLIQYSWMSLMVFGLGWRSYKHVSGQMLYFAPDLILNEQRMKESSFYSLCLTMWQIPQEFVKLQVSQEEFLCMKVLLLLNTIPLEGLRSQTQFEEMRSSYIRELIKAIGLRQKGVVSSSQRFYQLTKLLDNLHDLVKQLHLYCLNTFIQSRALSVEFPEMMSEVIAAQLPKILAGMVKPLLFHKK

With `COc1nc(C)nc(NC(=O)NS(=O)(=O)c2ccccc2Cl)n1`, the Potency result in experiment [1], in [2], in [3], in experiment [4], in experiment [6] and in [7] was “inactive” throughout. Besides, in experiment [5], the outcome was inactive.

For `COc1ccc2[nH]cc(CCN(C(C)C)C(C)C)c2c1`, the Potency entry in experiment [8], in experiment [3] and in experiment [4] was “inactive” throughout. Besides, the outcome in experiment [5] was inactive.

As for `[O]=[Cr](=[O])([OH])[O][Cr](=[O])(=[O])[OH]`, the Potency entry in [8] and in experiment [2] was “inactive” in each case. For the same molecule, the Potency in experiment [3] is 27.8 µM (active) and 24.5 µM (active); in experiment [4], 24.8 µM (active) and 24.5 µM (active). In addition, in experiment [5], the molecule was called inactive.

Regarding `Nc1ccc(Cl)cc1C(=O)c1ccccc1F`, the Potency result in [1], in experiment [8], in experiment [3], in experiment [4], in experiment [6] and in experiment [7] was “inactive” in each case. The molecule was called inactive in experiment [5].

In the case of `O.O.O.O.O.O.O.O=S(=O)([O-])[O-].[Co+2]`, in experiment [4], the Potency entry is “inactive”. In addition, in experiment [5], the result was inactive.

Consider `COP(=O)(OC)Oc1ccc([N+](=O)[O-])cc1`, for which the Potency entry in experiment [8], in experiment [3], in experiment [4], in experiment [6] and in experiment [7] was “inactive” in each case.

As for `CCCCC(CC)COC(=O)c1ccccc1C(=O)OCC(CC)CCCC` (stereo not drawn), the Potency in experiment [1] is 43.3 µM (active). Further, the Potency result in [4], in [6] and in experiment [7] was “inactive” throughout.

Regarding `c1ccc2c(c1)cc1ccc3cccc4ccc2c1c34`, the Potency result in [2], in [3], in [4], in [6] and in [7] was “inactive” throughout.

As for `C[C@]12C/C(=C/O)C(=O)C[C@@H]1CC[C@@H]1[C@@H]2CC[C@@]2(C)[C@H]1CC[C@]2(C)O`, the Potency in experiment [8] was 69.2 µM (active); in experiment [2] it was 77.7 µM (active). Further, the Potency result in [3], in [4], in [6] and in [7] was “inactive” in each case.

For the molecule `CCCCC(CC)COC(=O)OOC(C)(C)C` (stereo not drawn), the Potency result in [9], in experiment [8], in experiment [2], in experiment [4], in experiment [6] and in experiment [7] was “inactive” throughout. For the same molecule, the molecule was classed as inactive in experiment [5].

`N#Cc1c[nH]cc1-c1cccc2c1OC(F)(F)O2`: the Potency entry in [3], in experiment [6] and in experiment [7] was “inactive” in each case. For the same molecule, in [5], the result was inactive.

In the case of `c1ccc2nc(N3CCNCC3)ccc2c1`, the Potency entry in experiment [1], in [9], in [3], in [4], in experiment [6] and in experiment [7] was “inactive” throughout. In [5], the outcome was inactive.

For the molecule `Brc1ccc(Oc2ccc(Br)cc2Br)c(Br)c1`, the Potency entry in experiment [1], in [8], in experiment [3], in experiment [4], in experiment [6] and in [7] was “inactive” in each case.

Turning to `CC[C@]1(O)CC[C@H]2[C@@H]3CCC4=CCCC[C@@H]4[C@H]3CC[C@@]21C`, the Potency result in [3] and in experiment [4] was “inactive” in each case.

For `O.O.O.O=C([O-])[C@H]([O-])[C@@H]([O-])C(=O)[O-].O=C([O-])[C@H]([O-])[C@@H]([O-])C(=O)[O-].[K+].[K+].[Sb+3].[Sb+3]`, the Potency entry in experiment [1], in [3], in experiment [4], in experiment [6] and in experiment [7] was “inactive” each time.

In the case of `O=[N+]([O-])[O-].[Tl+]`, the Potency result in experiment [1], in [8], in experiment [3] and in experiment [4] was “inactive” each time. In addition, in experiment [5], the molecule was called inactive.

For the molecule `CCC(C)Nc1c([N+](=O)[O-])cc(C(C)(C)C)cc1[N+](=O)[O-]` (stereo not drawn), the Potency result in [1], in experiment [8], in [2], in [4], in experiment [6] and in experiment [7] was “inactive” in each case. Further, the outcome in experiment [5] was inactive.

As to `CO/N=C(/C1=NOCCO1)c1ccccc1Oc1ncnc(Oc2ccccc2Cl)c1F`, the Potency result in [1], in [4], in experiment [6] and in experiment [7] was “inactive” each time. The Potency in experiment [9] was 27.3 µM (active). In addition, the result in experiment [5] was inactive.

In the case of `CSC(C)(C)/C=N/O`, the Potency entry in experiment [1], in [9], in [3], in experiment [4], in experiment [6] and in experiment [7] was “inactive” each time. For the same molecule, in experiment [5], the molecule was classed as inactive.

On to `c1ccc(Nc2ccc(Nc3ccccc3)cc2)cc1`, for which the Potency result in [1], in experiment [3], in experiment [4], in [6] and in [7] was “inactive” in each case. For the same molecule, the Potency in experiment [9] was 6.09 µM (active). In experiment [5], the call was inactive.

Consider `CCN(CC)CCN1C(=O)CN=C(c2ccccc2F)c2cc(Cl)ccc21`, for which the Potency result in experiment [8], in experiment [3], in experiment [4], in [6] and in experiment [7] was “inactive” each time. In addition, the result in experiment [5] was inactive.

As to `O=S1(=O)OCC2C(CO1)C1(Cl)C(Cl)=C(Cl)C2(Cl)C1(Cl)Cl` (stereo not drawn), the Potency entry in experiment [1], in experiment [8], in [2], in experiment [3], in experiment [4] and in experiment [6] was “inactive” in each case. For the same molecule, the Potency result in experiment [7] was “inactive”.

In the case of `CC(=O)[O-].CC(=O)[O-].[Co+2]`, the Potency result in experiment [1], in experiment [3] and in experiment [4] was “inactive” throughout. Besides, the result in experiment [5] was inactive.

On to `CN1CCc2cc3c(cc2C1O)OCO3` (stereo not drawn), for which the Potency result in experiment [9], in experiment [8], in [2], in [3], in experiment [4] and in experiment [6] was “inactive” each time. Besides, the Potency entry in [7] was “inactive”.

As to `Nc1c(Cl)c(Cl)c(Cl)c(Cl)c1Cl`, in experiment [1], the Potency is 1.22 µM (active). Moreover, the Potency entry in experiment [4], in experiment [6] and in experiment [7] was “inactive” throughout.

In the case of `CCN1CCC2(CC1)COc1cc3c(cc12)N(C(=O)c1ccc(-c2ccc(-c4nnc(C)o4)cc2C)cc1)CC3`, the Potency entry in [1], in [6] and in experiment [7] was “inactive” throughout. The values for the Potency in [8] and in [2] were 25.2 µM (active) and 8.93 µM (active), respectively.

For the molecule `CCC[CH2][Sn]([CH2]CCC)([O]C(C)=O)[O]C(C)=O`, the Potency in experiment [9] was 0.195 µM (active). In addition, the Potency result in experiment [3] and in [4] was “inactive” each time.

As for `Cc1ccccc1OP(=O)(Oc1ccccc1C)Oc1ccccc1C`, the Potency result in experiment [1], in experiment [8], in experiment [3], in experiment [4], in [6] and in experiment [7] was “inactive” throughout. Further, the outcome in experiment [5] was inactive.

Take `CCN(CC)CCc1c[nH]c2ccccc12`: the Potency entry in experiment [1], in experiment [3], in [4], in experiment [6] and in experiment [7] was “inactive” each time. Besides, the Potency in [8] was 90.4 µM (active). Moreover, the result in experiment [5] was inactive.

For the molecule `CC(=O)[O][Pb]([c]1ccccc1)([c]1ccccc1)[c]1ccccc1`, the Potency in experiment [2] is 4.33 µM (active); in experiment [3] it was 4.9 µM (active); in experiment [4], 4.36 µM (active).

Consider `CCN(CC)Cc1nccn1-c1ccc([N+](=O)[O-])cc1C(=O)c1ccccc1Cl`, for which the Potency entry in experiment [1], in experiment [3], in experiment [4], in [6] and in experiment [7] was “inactive” each time. For the same molecule, in experiment [5], the molecule was classed as inactive.

As to `C[C@H]1[C@H](c2ccc(Cl)cc2)SC(=O)N1C(=O)NC1CCCCC1`, the Potency entry in [1], in experiment [4], in [6] and in [7] was “inactive” each time. In addition, in [9], the Potency is 13.7 µM (active). Also, the molecule was called inactive in experiment [5].
